Measured values taken from ChEMBL document CHEMBL1961873, “Compounds: GSK PKIS; Assays: Nanosyn kinase panel” (2012).

Key:
[1] = target: Leukocyte tyrosine kinase receptor (Homo sapiens) (UniProt P29376); details: at 1 µM;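 note: each value is the mean inhibition of LTK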
[2] = target: Tyrosine-protein kinase Lyn (Homo sapiens) (UniProt P07948); details: at 0.1 µM
[3] = target: Tyrosine-protein kinase Lyn (Homo sapiens) (UniProt P07948); details: at 1 µM
[4] = target: Tyrosine-protein kinase Lyn (Homo sapiens) (UniProt P07948); details: at 0.1 µM; remark: listed apart in the source
[5] = target: Tyrosine-protein kinase Lyn (Homo sapiens) (UniProt P07948); details: at 1 µM; remark: listed apart in the source
[6] = target: T1, Tyrosine-protein kinase Mer (Homo sapiens) (UniProt Q12866); details: at 0.1 µM
T1 sequence (whole entry): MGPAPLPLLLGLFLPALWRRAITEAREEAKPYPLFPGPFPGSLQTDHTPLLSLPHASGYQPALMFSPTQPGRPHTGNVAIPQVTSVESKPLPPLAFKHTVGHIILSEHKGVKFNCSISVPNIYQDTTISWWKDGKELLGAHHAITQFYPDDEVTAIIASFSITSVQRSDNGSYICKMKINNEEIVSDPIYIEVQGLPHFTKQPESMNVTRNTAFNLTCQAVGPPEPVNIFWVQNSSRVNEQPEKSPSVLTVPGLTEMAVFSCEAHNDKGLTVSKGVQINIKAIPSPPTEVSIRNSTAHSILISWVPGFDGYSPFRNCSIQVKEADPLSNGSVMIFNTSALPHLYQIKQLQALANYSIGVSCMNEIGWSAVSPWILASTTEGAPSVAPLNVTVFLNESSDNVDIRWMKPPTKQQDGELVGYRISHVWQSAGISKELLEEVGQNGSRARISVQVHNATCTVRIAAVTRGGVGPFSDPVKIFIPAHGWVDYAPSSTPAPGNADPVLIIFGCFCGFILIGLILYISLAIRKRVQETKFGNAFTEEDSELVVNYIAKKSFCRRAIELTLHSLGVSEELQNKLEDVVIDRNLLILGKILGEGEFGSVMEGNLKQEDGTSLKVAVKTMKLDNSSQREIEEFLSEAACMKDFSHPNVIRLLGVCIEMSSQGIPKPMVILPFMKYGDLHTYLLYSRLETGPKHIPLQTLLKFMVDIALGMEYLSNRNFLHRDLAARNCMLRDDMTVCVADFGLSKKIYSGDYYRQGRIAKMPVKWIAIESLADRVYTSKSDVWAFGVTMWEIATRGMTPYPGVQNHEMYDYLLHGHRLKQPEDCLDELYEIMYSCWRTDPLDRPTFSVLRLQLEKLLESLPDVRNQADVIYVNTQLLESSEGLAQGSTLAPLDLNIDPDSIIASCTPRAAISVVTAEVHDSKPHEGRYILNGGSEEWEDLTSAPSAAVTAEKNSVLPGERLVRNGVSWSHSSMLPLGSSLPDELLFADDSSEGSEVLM

[7] = target: T1, Tyrosine-protein kinase Mer (Homo sapiens); details: at 1 µM
[8] = target: Hepatocyte growth factor receptor (Homo sapiens) (UniProt P08581); details: at 0.1 µM
[9] = target: Hepatocyte growth factor receptor (Homo sapiens) (UniProt P08581); details: at 1 µM
[10] = target: T2, Muscle, skeletal receptor tyrosine-protein kinase (Homo sapiens) (UniProt O15146); details: at 0.1 µM
T2 sequence (whole entry): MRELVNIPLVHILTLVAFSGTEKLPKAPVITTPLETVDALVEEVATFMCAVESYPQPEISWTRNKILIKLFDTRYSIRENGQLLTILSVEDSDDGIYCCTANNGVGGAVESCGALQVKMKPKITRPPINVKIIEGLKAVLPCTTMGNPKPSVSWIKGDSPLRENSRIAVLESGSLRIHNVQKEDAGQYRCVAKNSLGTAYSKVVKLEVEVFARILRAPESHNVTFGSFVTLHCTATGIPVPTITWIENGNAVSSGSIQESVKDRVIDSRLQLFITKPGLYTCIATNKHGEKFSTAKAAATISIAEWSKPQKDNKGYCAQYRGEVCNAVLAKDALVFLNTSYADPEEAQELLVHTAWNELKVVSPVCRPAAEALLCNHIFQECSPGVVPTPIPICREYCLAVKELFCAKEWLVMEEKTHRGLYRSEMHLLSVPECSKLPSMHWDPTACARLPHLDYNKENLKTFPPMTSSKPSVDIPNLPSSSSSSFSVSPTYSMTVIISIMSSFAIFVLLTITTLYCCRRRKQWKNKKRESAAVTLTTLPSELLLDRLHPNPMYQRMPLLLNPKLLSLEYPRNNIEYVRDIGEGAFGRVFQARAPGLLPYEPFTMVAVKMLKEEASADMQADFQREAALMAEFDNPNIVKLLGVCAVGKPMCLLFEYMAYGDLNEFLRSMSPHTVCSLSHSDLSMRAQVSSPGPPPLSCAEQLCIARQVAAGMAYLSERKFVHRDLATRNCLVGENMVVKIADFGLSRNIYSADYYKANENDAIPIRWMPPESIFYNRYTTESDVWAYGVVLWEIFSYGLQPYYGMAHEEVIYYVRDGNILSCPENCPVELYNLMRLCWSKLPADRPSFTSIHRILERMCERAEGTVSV

[11] = target: T2, Muscle, skeletal receptor tyrosine-protein kinase (Homo sapiens); details: at 1 µM
[12] = target: Platelet-derived growth factor receptor alpha (Homo sapiens) (UniProt P16234); details: at 0.1 µM
[13] = target: Platelet-derived growth factor receptor alpha (Homo sapiens) (UniProt P16234); details: at 1 µM
[14] = test system: Platelet-derived growth factor receptor alpha (Homo sapiens), P16234 [D842V]; details: at 0.1 µM
[15] = test system: Platelet-derived growth factor receptor alpha (Homo sapiens), P16234 [D842V]; details: at 1 µM
[16] = test system: Platelet-derived growth factor receptor alpha (Homo sapiens), P16234 [T674I]; details: at 0.1 µM
[17] = test system: Platelet-derived growth factor receptor alpha (Homo sapiens), P16234 [T674I]; details: at 1 µM
[18] = test system: Platelet-derived growth factor receptor alpha (Homo sapiens), P16234 [V561D]; details: at 0.1 µM
[19] = test system: Platelet-derived growth factor receptor alpha (Homo sapiens), P16234 [V561D]; details: at 1 µM
[20] = target: Platelet-derived growth factor receptor beta (Homo sapiens) (UniProt P09619); details: at 0.1 µM;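 note: reported value is the mean percent inhibition of the kinase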
Sequence of Platelet-derived growth factor receptor beta (Homo sapiens) (P09619 whole entry): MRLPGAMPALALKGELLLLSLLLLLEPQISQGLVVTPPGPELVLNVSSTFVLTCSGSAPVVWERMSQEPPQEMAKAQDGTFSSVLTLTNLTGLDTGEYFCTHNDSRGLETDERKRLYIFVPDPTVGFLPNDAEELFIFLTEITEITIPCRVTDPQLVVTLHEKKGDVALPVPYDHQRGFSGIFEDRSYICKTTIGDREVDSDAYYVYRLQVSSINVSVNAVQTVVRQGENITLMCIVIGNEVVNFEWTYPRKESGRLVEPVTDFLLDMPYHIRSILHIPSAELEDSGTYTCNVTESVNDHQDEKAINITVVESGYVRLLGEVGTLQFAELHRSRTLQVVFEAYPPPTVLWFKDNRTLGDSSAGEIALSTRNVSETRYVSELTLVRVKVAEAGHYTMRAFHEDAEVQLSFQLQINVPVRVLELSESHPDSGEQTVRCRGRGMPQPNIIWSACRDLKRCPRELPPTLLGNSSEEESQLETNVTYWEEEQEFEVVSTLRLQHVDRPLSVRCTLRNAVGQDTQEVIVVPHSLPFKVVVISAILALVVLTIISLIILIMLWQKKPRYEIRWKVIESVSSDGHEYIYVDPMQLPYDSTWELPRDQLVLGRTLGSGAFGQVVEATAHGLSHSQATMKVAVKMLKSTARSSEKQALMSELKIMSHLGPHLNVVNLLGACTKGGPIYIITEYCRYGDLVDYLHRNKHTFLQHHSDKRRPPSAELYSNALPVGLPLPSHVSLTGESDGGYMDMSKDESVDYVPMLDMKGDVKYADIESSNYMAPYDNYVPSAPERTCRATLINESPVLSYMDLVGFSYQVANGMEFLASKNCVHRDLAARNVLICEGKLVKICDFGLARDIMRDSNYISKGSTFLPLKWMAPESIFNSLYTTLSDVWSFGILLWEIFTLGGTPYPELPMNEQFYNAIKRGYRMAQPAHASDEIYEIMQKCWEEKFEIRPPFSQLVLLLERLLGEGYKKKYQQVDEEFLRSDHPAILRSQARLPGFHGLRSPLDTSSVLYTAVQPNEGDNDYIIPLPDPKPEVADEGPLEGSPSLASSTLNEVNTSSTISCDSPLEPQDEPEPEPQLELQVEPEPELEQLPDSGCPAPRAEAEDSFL

Sequence of Hepatocyte growth factor receptor (Homo sapiens) (P08581 whole entry): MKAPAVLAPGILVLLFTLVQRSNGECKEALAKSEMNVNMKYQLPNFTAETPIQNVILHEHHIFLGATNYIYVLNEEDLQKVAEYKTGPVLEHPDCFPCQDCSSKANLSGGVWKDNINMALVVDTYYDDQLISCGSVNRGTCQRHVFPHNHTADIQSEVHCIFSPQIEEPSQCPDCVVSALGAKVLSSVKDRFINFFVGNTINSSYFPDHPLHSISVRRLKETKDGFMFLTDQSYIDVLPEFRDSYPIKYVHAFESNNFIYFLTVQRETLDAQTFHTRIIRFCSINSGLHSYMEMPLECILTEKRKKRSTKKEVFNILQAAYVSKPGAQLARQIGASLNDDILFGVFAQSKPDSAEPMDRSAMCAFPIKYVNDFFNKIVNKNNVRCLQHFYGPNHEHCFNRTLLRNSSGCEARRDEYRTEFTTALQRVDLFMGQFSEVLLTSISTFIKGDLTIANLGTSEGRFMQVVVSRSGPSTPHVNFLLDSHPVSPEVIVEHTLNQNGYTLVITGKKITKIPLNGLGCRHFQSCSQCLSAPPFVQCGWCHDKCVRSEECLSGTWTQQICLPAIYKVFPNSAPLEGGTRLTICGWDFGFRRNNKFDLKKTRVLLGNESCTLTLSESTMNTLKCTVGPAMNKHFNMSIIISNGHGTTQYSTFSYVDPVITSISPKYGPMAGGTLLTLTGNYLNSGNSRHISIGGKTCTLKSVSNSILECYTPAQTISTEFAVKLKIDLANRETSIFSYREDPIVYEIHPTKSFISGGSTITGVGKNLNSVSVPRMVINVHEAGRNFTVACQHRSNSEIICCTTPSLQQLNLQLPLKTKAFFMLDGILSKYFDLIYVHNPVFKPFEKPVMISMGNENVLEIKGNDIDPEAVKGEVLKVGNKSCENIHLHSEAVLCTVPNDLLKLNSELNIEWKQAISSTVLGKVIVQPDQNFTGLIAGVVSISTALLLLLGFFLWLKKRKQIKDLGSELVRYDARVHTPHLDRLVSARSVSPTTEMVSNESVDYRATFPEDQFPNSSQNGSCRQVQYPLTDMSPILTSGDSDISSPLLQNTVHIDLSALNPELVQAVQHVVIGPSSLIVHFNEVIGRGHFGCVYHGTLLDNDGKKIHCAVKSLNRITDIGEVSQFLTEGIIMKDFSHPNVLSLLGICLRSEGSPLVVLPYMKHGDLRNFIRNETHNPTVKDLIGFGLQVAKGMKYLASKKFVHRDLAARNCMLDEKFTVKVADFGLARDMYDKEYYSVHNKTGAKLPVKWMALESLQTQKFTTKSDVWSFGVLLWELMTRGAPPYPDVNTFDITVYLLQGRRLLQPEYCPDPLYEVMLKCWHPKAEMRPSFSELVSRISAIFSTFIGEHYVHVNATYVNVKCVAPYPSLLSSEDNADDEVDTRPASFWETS
Sequence of Platelet-derived growth factor receptor alpha (Homo sapiens), P16234 [V561D] (P16234 whole entry V561D): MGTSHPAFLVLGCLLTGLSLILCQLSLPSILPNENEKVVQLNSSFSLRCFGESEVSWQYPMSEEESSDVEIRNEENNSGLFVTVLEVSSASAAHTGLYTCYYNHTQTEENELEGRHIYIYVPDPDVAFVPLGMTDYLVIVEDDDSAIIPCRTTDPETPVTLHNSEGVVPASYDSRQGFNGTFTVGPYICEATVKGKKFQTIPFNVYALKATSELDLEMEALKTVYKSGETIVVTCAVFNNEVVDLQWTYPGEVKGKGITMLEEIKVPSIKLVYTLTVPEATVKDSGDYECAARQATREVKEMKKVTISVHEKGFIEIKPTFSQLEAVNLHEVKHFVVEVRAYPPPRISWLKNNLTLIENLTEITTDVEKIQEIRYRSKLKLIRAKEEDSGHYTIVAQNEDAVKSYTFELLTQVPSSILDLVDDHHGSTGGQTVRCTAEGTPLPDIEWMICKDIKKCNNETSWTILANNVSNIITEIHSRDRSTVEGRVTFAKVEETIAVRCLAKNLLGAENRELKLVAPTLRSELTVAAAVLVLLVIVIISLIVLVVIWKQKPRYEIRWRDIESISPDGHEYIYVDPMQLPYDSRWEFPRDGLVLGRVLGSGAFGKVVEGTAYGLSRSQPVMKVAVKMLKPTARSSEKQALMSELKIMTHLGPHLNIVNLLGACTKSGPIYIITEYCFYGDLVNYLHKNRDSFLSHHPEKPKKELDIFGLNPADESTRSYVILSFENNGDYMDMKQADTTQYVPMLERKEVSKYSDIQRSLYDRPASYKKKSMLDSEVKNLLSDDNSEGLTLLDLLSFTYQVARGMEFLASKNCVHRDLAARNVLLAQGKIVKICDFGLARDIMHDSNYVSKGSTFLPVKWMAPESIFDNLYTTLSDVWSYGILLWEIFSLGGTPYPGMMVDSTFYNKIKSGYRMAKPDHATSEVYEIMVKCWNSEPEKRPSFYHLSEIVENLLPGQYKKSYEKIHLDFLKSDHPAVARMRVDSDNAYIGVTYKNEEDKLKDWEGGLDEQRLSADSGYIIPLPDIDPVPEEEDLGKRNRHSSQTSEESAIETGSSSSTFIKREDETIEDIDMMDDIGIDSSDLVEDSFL
Sequence of Platelet-derived growth factor receptor alpha (Homo sapiens), P16234 [T674I] (P16234 whole entry T674I): as the sequence (P16234 whole entry V561D) above, with D561V, T674I counted along it

SMILES | inhibition [1] [%] | inhibition [2] [%] | inhibition [3] [%] | inhibition [4] [%] | inhibition [5] [%] | inhibition [6] [%] | inhibition [7] [%] | inhibition [8] [%] | inhibition [9] [%] | inhibition [10] [%] | inhibition [11] [%] | inhibition [12] [%] | inhibition [13] [%] | inhibition [14] [%] | inhibition [15] [%] | inhibition [16] [%] | inhibition [17] [%] | inhibition [18] [%] | inhibition [19] [%] | inhibition [20] [%]
Nc1nccc(-c2c(-c3ccc(F)cc3)nn3cc(C(F)(F)F)ccc23)n1 | 2.62 | 1.67 | 2.06 | 1.33 | 2.59 | -0.89 | 0.12 | 2.79 | 0.01 | -1.22 | -0.61 | 5.02 | 5.93 | 0.17 | 0.96 | -0.84 | 1.89 | 1.05 | 1.99 | 0.39
CCOc1nccc2c1nc(-c1nonc1N)n2CC | 2.99 | 3.8 | 6.05 | 2.33 | 4.84 | 3.54 | 6.08 | 4.49 | 11.2 | 3.26 | 8.7 | 11.7 | 19.1 | 1.89 | 6.37 | 10.8 | 9.83 | 6.37 | 5.39 | 7.89
Nc1nccc(C#Cc2cncnc2Nc2ccc(OCc3cccc(F)c3)c(Cl)c2)n1 | 2.75 | 3.62 | 3.49 | 3.64 | 1.57 | 2.77 | 9.35 | 4.74 | 8.47 | 4.37 | 5.94 | 15.4 | 15.5 | 4.4 | 4.87 | 5.45 | 7.68 | 4.25 | 4.88 | 7.6
COc1cc2ncn(-c3cc(OCc4ccccc4S(C)(=O)=O)c(C#N)s3)c2cc1OC | 7.89 | 20.4 | 65.6 | 15.1 | 60.9 | 35.4 | 77.1 | 5.94 | 15.6 | 13.2 | 50.6 | 59.9 | 81.6 | 47.5 | 88 | 7.95 | 36.1 | 47.3 | 87.8 | 45.3
CCS(=O)(=O)c1ccc(OC)c(Nc2nccc(N(C)c3ccc4c(C)n[nH]c4c3)n2)c1 | 37.5 | 45.7 | 85 | 37.7 | 82.8 | -1.04 | 1.84 | 3.86 | 5.71 | 2.51 | 1.07 | 22.9 | 67.5 | 21.8 | 74.3 | 5.5 | 12.5 | 20.5 | 69.5 | 20.9
O=C(Nc1ccc(Oc2ccc3[nH]c(NC(=O)c4ccco4)nc3c2)cc1)Nc1cc(C(F)(F)F)ccc1F | 5.81 | 14 | 65.7 | 9.31 | 60.5 | 0.43 | 14.1 | 3.13 | 42.9 | 49.9 | 83.5 | 68 | 85 | 4.64 | 31 | 43.8 | 95.8 | 73.2 | 95.4 | 12.1
NS(=O)(=O)c1ccc(NC=C2C(=O)Nc3ccc4ncsc4c32)cc1 | 17.3 | 11.5 | 47.1 | 7.96 | 40.9 | 3.9 | 16.3 | 18.8 | 62.2 | 23.7 | 73 | 69.8 | 91.4 | 75.9 | 95 | 29.3 | 90 | 68 | 94.9 | 73.2
